This note sets out measurements from publication PMC7862700, “An all-to-all approach to the identification of sequence-specific readers for epigenetic DNA modifications on cytosine”.

What all share (assay): DAPPL (digital affinity profiling via proximity ligation, sequencing); 10 mM Tris-HCl pH 7.5, 50 mM NaCl, 1 mM DTT, 4% glycerol, room temperature, 30 min; GST-TFs on glutathione beads, 16-mer random dsDNA library, 0.1% formaldehyde crosslink after washing; high values mean tight binding
Common to all, as to conditions: protein: recombinant; tags: N-terminal GST; dsDNA, one strand shown

The target in one test is T1, FLI1 (Homo sapiens, UniProt Q01543 1-452).
T1 sequence: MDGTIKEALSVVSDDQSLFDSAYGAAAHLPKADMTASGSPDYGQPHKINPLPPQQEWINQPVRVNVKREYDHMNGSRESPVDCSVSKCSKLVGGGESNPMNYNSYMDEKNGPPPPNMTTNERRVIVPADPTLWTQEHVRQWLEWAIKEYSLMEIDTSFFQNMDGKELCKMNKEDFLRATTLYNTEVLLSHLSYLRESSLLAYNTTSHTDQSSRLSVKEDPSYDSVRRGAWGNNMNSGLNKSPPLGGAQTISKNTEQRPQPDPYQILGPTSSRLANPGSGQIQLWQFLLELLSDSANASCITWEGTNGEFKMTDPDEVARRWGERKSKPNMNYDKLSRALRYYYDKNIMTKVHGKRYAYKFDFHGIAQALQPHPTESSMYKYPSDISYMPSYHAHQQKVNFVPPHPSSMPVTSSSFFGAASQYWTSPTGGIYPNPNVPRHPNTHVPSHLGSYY
In outline:
(§1)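 Yeast served to express human transcription factors as GST fusions, which were then captured on glutathione beads and labelled with DNA barcodes. Pooled with a tag-only sample, they were incubated with 200 nmole of a 16-mer random double-stranded DNA library for 30 min at room temperature in Tris/NaCl/DTT/glycerol buffer, washed, crosslinked with 0.1% formaldehyde, ligated by proximity, amplified by PCR and sequenced. Dividing each hexamer's read frequency for a factor by its frequency for the tag-only sample gives the binding signal.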

The target in another test is T2, ELK1 (Homo sapiens, UniProt P19419 1-428).
T2 sequence: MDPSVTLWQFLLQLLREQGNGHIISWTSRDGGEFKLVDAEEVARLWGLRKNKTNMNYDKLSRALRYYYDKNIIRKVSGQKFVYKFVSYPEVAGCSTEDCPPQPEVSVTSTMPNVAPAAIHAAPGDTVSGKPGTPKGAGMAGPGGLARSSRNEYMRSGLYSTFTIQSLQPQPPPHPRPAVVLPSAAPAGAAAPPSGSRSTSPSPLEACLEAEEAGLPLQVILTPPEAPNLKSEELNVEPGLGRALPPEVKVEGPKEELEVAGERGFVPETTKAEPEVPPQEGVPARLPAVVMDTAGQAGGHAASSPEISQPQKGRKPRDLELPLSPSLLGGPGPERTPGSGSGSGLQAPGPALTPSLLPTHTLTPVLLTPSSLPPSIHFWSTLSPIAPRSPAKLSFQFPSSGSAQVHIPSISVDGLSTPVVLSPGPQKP
In outline:
as §1

The target of a further test is T3, GABPA (Homo sapiens, UniProt Q06546 1-454).
T3 sequence: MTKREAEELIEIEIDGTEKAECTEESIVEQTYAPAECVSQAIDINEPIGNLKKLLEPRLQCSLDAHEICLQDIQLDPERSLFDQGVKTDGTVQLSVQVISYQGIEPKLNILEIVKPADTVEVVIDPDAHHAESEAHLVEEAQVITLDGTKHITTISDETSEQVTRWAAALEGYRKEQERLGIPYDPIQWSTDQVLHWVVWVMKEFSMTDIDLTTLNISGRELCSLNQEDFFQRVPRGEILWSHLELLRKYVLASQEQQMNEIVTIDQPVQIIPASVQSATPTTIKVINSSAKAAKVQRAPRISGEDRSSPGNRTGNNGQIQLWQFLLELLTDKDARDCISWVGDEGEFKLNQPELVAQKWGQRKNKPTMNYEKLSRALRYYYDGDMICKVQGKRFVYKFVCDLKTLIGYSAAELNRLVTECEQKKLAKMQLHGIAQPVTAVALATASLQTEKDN
In outline: as §1

The target in the next test is T4, ERG (Homo sapiens, UniProt P11308 1-479).
T4 sequence: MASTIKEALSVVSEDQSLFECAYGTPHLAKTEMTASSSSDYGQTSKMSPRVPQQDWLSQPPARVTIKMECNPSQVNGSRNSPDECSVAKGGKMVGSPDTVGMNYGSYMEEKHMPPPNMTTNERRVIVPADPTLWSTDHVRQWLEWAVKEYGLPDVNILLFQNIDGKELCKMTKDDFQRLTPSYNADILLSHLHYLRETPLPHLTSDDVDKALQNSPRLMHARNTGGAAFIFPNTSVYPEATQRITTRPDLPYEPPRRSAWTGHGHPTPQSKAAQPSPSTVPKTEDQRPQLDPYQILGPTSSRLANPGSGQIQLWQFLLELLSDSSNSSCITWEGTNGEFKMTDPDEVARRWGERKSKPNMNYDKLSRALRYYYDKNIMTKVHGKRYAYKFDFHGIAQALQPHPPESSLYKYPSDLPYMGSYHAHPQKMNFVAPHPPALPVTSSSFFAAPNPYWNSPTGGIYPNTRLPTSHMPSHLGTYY
Put shortly:
as §1

A further test addresses ELF1 (Homo sapiens, UniProt P32519 1-619). Put shortly: as §1
The target in another test is T5, EHF (Homo sapiens, UniProt Q9NZC4 1-300).
T5 sequence: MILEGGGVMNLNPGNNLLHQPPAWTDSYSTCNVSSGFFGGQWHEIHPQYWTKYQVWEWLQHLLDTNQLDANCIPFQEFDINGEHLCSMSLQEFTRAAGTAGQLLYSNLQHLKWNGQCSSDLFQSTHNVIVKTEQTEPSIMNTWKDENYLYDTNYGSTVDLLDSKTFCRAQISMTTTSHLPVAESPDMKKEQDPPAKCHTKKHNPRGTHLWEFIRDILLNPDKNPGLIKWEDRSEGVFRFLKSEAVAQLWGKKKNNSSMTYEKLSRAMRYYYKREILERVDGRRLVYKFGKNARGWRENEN
In outline:
as §1

Another test concerns the target SPI1 (Homo sapiens, UniProt P17947 1-270). In outline: as §1
In the next test the target is SPIB (Homo sapiens, UniProt Q01892 1-262). Put shortly: as §1
Chain of SPIB (Q01892 whole entry): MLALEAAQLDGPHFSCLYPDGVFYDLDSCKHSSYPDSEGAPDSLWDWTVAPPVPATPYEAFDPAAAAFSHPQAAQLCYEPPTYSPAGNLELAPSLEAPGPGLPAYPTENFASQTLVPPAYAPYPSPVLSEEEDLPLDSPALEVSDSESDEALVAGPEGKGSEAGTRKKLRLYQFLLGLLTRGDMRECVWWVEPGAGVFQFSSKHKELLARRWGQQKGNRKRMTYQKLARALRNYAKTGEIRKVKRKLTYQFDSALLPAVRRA
Another test has as its target T6, ELK3 (Homo sapiens, UniProt P41970 1-407).
T6 sequence: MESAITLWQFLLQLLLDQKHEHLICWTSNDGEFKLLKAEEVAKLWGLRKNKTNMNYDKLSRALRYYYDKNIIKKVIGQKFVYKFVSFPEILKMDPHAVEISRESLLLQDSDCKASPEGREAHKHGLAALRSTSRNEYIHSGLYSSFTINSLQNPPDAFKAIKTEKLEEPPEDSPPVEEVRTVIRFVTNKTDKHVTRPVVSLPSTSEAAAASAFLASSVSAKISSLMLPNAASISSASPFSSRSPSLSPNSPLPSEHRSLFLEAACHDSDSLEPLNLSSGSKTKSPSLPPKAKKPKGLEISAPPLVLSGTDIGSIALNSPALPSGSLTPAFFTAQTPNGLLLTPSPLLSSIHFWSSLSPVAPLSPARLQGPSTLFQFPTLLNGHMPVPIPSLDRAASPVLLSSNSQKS
In outline:
as §1

Chain of ELF1 (P32519 whole entry): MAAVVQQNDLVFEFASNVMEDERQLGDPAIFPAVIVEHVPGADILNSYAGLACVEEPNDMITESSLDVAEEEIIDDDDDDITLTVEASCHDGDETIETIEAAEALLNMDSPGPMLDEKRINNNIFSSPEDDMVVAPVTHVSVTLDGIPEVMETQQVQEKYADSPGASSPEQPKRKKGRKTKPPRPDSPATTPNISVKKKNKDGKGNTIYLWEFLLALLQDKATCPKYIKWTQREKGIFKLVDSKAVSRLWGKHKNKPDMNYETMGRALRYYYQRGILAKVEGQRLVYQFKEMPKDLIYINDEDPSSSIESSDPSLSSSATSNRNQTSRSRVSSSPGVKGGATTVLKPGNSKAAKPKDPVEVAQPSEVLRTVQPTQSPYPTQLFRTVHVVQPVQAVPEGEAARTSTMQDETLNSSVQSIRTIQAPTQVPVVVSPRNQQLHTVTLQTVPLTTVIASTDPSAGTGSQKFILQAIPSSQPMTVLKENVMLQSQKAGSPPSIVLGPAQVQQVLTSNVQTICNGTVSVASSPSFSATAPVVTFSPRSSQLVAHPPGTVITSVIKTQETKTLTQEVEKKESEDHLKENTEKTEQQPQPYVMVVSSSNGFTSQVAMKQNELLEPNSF

As to GTAAAT, the binding signal with FLI1 was 1.02 fold enrichment (6-mer frequency, TF over GST control); with ELK1 it was 1.09 fold enrichment (6-mer frequency, TF over GST control); with GABPA, 1.21 fold enrichment (6-mer frequency, TF over GST control); with ERG it was 1.14 fold enrichment (6-mer frequency, TF over GST control); with ELF1, 1.16 fold enrichment (6-mer frequency, TF over GST control); with EHF, 1.15 fold enrichment (6-mer frequency, TF over GST control). For the same sequence, the binding signal with SPI1 was 1.22 fold enrichment (6-mer frequency, TF over GST control); with SPIB, 1.18 fold enrichment (6-mer frequency, TF over GST control); with ELK3, 1.16 fold enrichment (6-mer frequency, TF over GST control).

On to CTGTTT, for which the binding signal is 1.48 fold enrichment (6-mer frequency, TF over GST control) with FLI1; 1.36 fold enrichment (6-mer frequency, TF over GST control) in the test with ELK1; 1.41 fold enrichment (6-mer frequency, TF over GST control) with GABPA; 1.4 fold enrichment (6-mer frequency, TF over GST control) with ERG; 1.4 fold enrichment (6-mer frequency, TF over GST control) with ELF1; 1.34 fold enrichment (6-mer frequency, TF over GST control) with EHF. For the same sequence, the binding signal was 1.6 fold enrichment (6-mer frequency, TF over GST control) with SPI1; 1.43 fold enrichment (6-mer frequency, TF over GST control) with SPIB; 1.34 fold enrichment (6-mer frequency, TF over GST control) with ELK3.

For TTCGAC, the binding signal was 1.52 fold enrichment (6-mer frequency, TF over GST control) in the test with FLI1; 1.51 fold enrichment (6-mer frequency, TF over GST control) with ELK1; 1.49 fold enrichment (6-mer frequency, TF over GST control) in the test with GABPA; 1.43 fold enrichment (6-mer frequency, TF over GST control) with ERG; 1.49 fold enrichment (6-mer frequency, TF over GST control) with ELF1; 1.41 fold enrichment (6-mer frequency, TF over GST control) in the test with EHF. The binding signal with SPI1 is 1.3 fold enrichment (6-mer frequency, TF over GST control); in the test with SPIB, 1.45 fold enrichment (6-mer frequency, TF over GST control); with ELK3 it was 1.39 fold enrichment (6-mer frequency, TF over GST control).

With GCTCCC, the binding signal in the test with FLI1 was 1.37 fold enrichment (6-mer frequency, TF over GST control); with ELK1, 1.28 fold enrichment (6-mer frequency, TF over GST control); with GABPA, 1.34 fold enrichment (6-mer frequency, TF over GST control); with ERG, 1.33 fold enrichment (6-mer frequency, TF over GST control); in the test with ELF1 it was 1.37 fold enrichment (6-mer frequency, TF over GST control); in the test with EHF, 1.33 fold enrichment (6-mer frequency, TF over GST control). In addition, the binding signal is 1.26 fold enrichment (6-mer frequency, TF over GST control) in the test with SPI1; 1.28 fold enrichment (6-mer frequency, TF over GST control) in the test with SPIB; 1.18 fold enrichment (6-mer frequency, TF over GST control) with ELK3.

Turning to TCGATC, the binding signal with FLI1 was 1.31 fold enrichment (6-mer frequency, TF over GST control); with ELK1, 1.08 fold enrichment (6-mer frequency, TF over GST control); in the test with GABPA, 1.14 fold enrichment (6-mer frequency, TF over GST control); in the test with ERG it was 1.18 fold enrichment (6-mer frequency, TF over GST control); in the test with ELF1, 1.27 fold enrichment (6-mer frequency, TF over GST control); in the test with EHF, 1.16 fold enrichment (6-mer frequency, TF over GST control). Besides, the binding signal with SPI1 was 1.11 fold enrichment (6-mer frequency, TF over GST control); with SPIB, 1.25 fold enrichment (6-mer frequency, TF over GST control); in the test with ELK3, 1.27 fold enrichment (6-mer frequency, TF over GST control).

Consider TTACTA, for which the binding signal with FLI1 was 1.34 fold enrichment (6-mer frequency, TF over GST control); in the test with ELK1, 1.31 fold enrichment (6-mer frequency, TF over GST control); with GABPA, 1.36 fold enrichment (6-mer frequency, TF over GST control); with ERG, 1.33 fold enrichment (6-mer frequency, TF over GST control); with ELF1, 1.28 fold enrichment (6-mer frequency, TF over GST control); with EHF, 1.23 fold enrichment (6-mer frequency, TF over GST control). Further, the binding signal with SPI1 is 1.27 fold enrichment (6-mer frequency, TF over GST control); in the test with SPIB, 1.36 fold enrichment (6-mer frequency, TF over GST control); in the test with ELK3 it was 1.31 fold enrichment (6-mer frequency, TF over GST control).

ACTTTG: the binding signal is 1.27 fold enrichment (6-mer frequency, TF over GST control) with FLI1; 1.29 fold enrichment (6-mer frequency, TF over GST control) with ELK1; 1.12 fold enrichment (6-mer frequency, TF over GST control) in the test with GABPA; 1.19 fold enrichment (6-mer frequency, TF over GST control) with ERG; 1.26 fold enrichment (6-mer frequency, TF over GST control) with ELF1; 1.19 fold enrichment (6-mer frequency, TF over GST control) in the test with EHF. Also, the binding signal with SPI1 was 1.2 fold enrichment (6-mer frequency, TF over GST control); with SPIB it was 1.16 fold enrichment (6-mer frequency, TF over GST control); with ELK3, 1.07 fold enrichment (6-mer frequency, TF over GST control).
